The values that follow come from the supplement of paper PMC8699584.

Several values for one entry are separate records, joined by “and”; a condition that tells them apart may be missing. Equal entries are not always repeated. Structures can show the parent of a compound that is named as a salt. ± gives the standard deviation of the averaged measurements.

This test relates to Mv4-11. Kind of test: cell viability relative to DMSO control (bortezomib = 0%); higher = less growth inhibition. The following applies: 10 nM; 72 h. Summed up: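 Acute myeloid leukemia cells were plated at 1000 cells per well in 50 µL onto a 679-compound library of approved and investigational agents in 384-well plates and exposed to a single 10 nM dose for 72 h, in duplicate. Cell viability was measured by CellTiter-Glo luminescence on an EnVision reader. Readings were scaled to percentages by per-plate linear regression, with DMSO-treated cells set at 100% and positive-control-treated cells at 0%.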
For `CC(C)(C)c1nc(-c2cccc(NS(=O)(=O)c3c(F)cccc3F)c2F)c(-c2ccnc(N)n2)s1`, the cell viability is 124 ± 2.6%.
In the case of `CN(C)C/C=C/C(=O)Nc1cc2c(Nc3ccc(F)c(Cl)c3)ncnc2cc1O[C@H]1CCOC1` [Afatinib (BIBW2992)], the cell viability is 97.7 ± 6.9%.
With `N#CC(c1ccnc(OCc2ccc(CN3CCOCC3)cc2)n1)c1nc2ccccc2s1` (stereo not given) the figure was 109 ± 11%; with `Cc1ccc([N+](=O)[O-])cc1S(=O)(=O)N(C)/N=C/c1cnc2ccc(Br)cn12` [PIK-75 (hydrochloride)], 92.2 ± 7.8%; with `O=C(Nc1cccnc1)c1cc(-c2ccnc(F)c2)ccc1OCc1ccccc1`, 105 ± 2.3%.
With `N#CC(C#N)=C(N)/C(C#N)=C/c1cc(O)c(O)c(O)c1` the figure was 94.3 ± 15%; with `Cn1cc(-c2ccc3nnc(Sc4ccc5ncccc5c4)n3n2)cn1`, 104 ± 4.2%.
As for `CC(=O)c1cnc2ccc(-c3cc(Cl)c(O)c(Cl)c3)nc2c1N[C@H]1CC[C@H](CN(C)C)CC1`, the figure is 80.6 ± 6.8%.
For the molecule `N[C@@H]1CCCN(c2c(/C=C3\SC(=O)NC3=O)cccc2-c2ccccc2)C1`, the cell viability worked out at 125 ± 9.2%.
`O=C(NCc1ccccc1)c1csc(Nc2ccncn2)n1` [Thiazovivin]: the cell viability was determined as 113 ± 3.7%.
Regarding `O=C1Cc2c([nH]c3ccc(Br)cc23)-c2ccccc2N1` [KenPaullone], the cell viability was 95.2 ± 16%.
`FC(F)(F)c1ccc(CNc2ccc(Cc3c[nH]c4ncc(Cl)cc34)cn2)cn1`: the cell viability was 105 ± 16%.
For `COc1cc(OC)c(/C=C/S(=O)(=O)Cc2ccc(OC)c(OP(=O)(O)O)c2)c(OC)c1` [Briciclib], the cell viability was determined as 106 ± 11%.
With `COc1ccc(S(=O)(=O)N(C(C)=O)c2ccccc2/C=C/c2cc[n+]([O-])cc2)cc1` the figure was 104 ± 27%; with `CCCCOc1c(C(=O)c2c(F)cc(C)cc2F)c[nH]c2nncc1-2`, 107 ± 7%; with `O=C1NC(=O)C(c2cnc3ccccn23)=C1c1cn2c3c(cc(F)cc13)CN(C(=O)N1CCCCC1)CC2`, 89.9 ± 4.6%.
As for `CC(C)=CCc1cc2c(cc1O)oc(=O)c1c3ccc(O)cc3oc21` [Psoralidin], the figure is 124 ± 22%.
Take `Cn1cnc(N)c2ncnc1-2` [3-Methyladenine]: the cell viability stood at 111.9 ± 1.1%.
In the case of `O=C(c1ccc(/C=C/c2n[nH]c3ccccc23)cc1)N1CCNCC1`, the cell viability turned out to be 92.9 ± 17%.
As to `COc1ccc(CNc2nc(N(CCO)CCO)nc3c2ncn3C(C)C)cc1`, the cell viability was determined as 104 ± 8.2%.
For the molecule `COc1cc(N2CCOCC2)ccc1Nc1ncc(F)c(Nc2ccccc2NS(C)(=O)=O)n1`, the cell viability is 111 ± 4.2%.
With `CCOc1ccn(-c2ccc(F)cc2)c(=O)c1C(=O)Nc1ccc(Oc2ccnc(N)c2Cl)c(F)c1` the figure was 114 ± 7%.
With `CNC(=O)CN1CCC(Oc2cc3c(Nc4cccc(Cl)c4F)ncnc3cc2OC)CC1` [AZD8931 (Sapitinib)] the figure was 116 ± 4.9%; with `CC(C)c1ccc2oc3nc(N)c(C(=O)O)cc3c(=O)c2c1` [Amlexanox], 92.6 ± 2.2%.
As for `CCN1CCN(Cc2ccc(C(=O)Nc3ccc(C)c(Oc4ccc5c(c4)CC(=O)N5)c3)cc2C(F)(F)F)CC1`, the figure is 114 ± 6.1%; as for `O=C(NCCO)c1cccc(-c2cc(Nc3ccc(OC(F)(F)F)cc3)ncn2)c1`, 107 ± 3.3%.
As for `CCN(CC)CCCCNc1ncc2cc(-c3cc(OC)cc(OC)c3)c(NC(=O)NC(C)(C)C)nc2n1`, the cell viability was 113% and 119%.
For the molecule `CC1(C)C=Cc2c(ccc3c2OC[C@@H](c2ccc(O)cc2O)C3)O1` [Glabridin], the cell viability came out at 99 ± 1.6%.
With `CS(=O)(=O)c1cccc(CNc2nc(Nc3ccc4c(c3)CCC(=O)N4)ncc2C(F)(F)F)c1` the figure was 101 ± 4.3%; with `Oc1cc(-c2nc(-c3ccccc3)[nH]c2-c2ccncc2)ccc1Cl`, 105 ± 3.6%; with `CC(=O)CC(c1ccccc1)c1c(O)c2ccccc2oc1=O` (stereo not given) [Warfarin], 103 ± 7%.
For the molecule `CC(C)Oc1ccc(C(=O)N[C@H](CNC(=O)CN(C)C)Cc2ccc(-c3cn4cccc([C@H](C)O)c4n3)cc2)cc1Cl`, the cell viability is 121 ± 9.3%.
With `Cc1ccc2c(Nc3ccc(Cl)cc3)nccc2c1Nc1ncccc1-c1ncnc2nc[nH]c12` [B-Raf inhibitor 1] the figure was 107.5 ± 0.62%; with `CN1CCN(CCOc2cc(OC3CCOCC3)c3c(Nc4c(Cl)ccc5c4OCO5)ncnc3c2)CC1` [Saracatinib (AZD0530)], 106 ± 6.2%; with `CN1CCN(S(=O)(=O)c2ccc(-c3cnc(N)c(C(=O)Nc4cccnc4)n3)cc2)CC1`, 100 ± 0.48%.
Turning to `Nc1ncnc2c1ncn2[C@@H]1O[C@H](COP(=O)(O)O)[C@@H](O)[C@H]1O` [Adenosine 5'-monophosphate], the cell viability was found to be 113 ± 2.5%.
With `Cc1nc2ccc(-n3ncc(C(=O)c4cc5ccccc5[nH]4)c3N)cc2[nH]1` the figure was 110 ± 12%; with `Nc1ncnc2c1c(-c1cnc3[nH]ccc3c1)nn2C1CCCC1`, 125 ± 14%.
As for `COc1ccc(-c2cnc3c(-c4cccc5ncccc45)cnn3c2)cc1`, the figure is 103 ± 1.6%; as for `O=C(Nc1nc2cccc(-c3ccc(CN4CCS(=O)(=O)CC4)cc3)n2n1)C1CC1` [Filgotinib (GLPG0634)], 107.7 ± 0.87%.

Broadly, the cell viability is a read-out of living cells in per cent, often relative to untreated cells.
